In paper PMC4336329 (PLoS ONE, 2015):
Out of some 310,000 compounds screened, about 14,000 (4.5%) showed an effect of 50% or more. The effect is printed as a negative number. Shown is part of a subset that was picked to be rich in strong results.

Target: human ether-à-go-go-related gene (hERG) potassium channel (human, UniProt Q12809)
Assay: primary screen, population patch clamp on CHO cells stably expressing hERG; higher = less effect of the substance
Description: Briefly, Chinese hamster ovary (CHO) cells stably expressing the hERG channel were dislodged from tissue culture flasks and dispensed into PPC plates. […] During the recording, background leak currents were estimated by a 100 ms step to -80 mV from an initial holding potential of -70 mV and subtracted from the subsequent current measurement. The campaign was conducted in two phases using slight differences in recording protocol. In the first phase, the initial voltage pulse used a 100 ms step to -30 mV from a holding potential of -70 mV, a 2 s conditioning step to +25 mV, and a 2 s test step to -30 mV. During the second phase of the screen, the potential during the conditioning step was raised to +45 mV. In both phases of the campaign, a secondary voltage pulse was applied using the same parameters as the second phase initial pulse. The initial and secondary pulses were applied in the absence of compound, and upon application of 1 μM and 10 μM test concentrations. […]
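Also: peak tail current of the secondary pulse compared with the same well before compound.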

human ether-à-go-go-related gene (hERG) potassium channel, sequence (Q12809 whole entry, looked up): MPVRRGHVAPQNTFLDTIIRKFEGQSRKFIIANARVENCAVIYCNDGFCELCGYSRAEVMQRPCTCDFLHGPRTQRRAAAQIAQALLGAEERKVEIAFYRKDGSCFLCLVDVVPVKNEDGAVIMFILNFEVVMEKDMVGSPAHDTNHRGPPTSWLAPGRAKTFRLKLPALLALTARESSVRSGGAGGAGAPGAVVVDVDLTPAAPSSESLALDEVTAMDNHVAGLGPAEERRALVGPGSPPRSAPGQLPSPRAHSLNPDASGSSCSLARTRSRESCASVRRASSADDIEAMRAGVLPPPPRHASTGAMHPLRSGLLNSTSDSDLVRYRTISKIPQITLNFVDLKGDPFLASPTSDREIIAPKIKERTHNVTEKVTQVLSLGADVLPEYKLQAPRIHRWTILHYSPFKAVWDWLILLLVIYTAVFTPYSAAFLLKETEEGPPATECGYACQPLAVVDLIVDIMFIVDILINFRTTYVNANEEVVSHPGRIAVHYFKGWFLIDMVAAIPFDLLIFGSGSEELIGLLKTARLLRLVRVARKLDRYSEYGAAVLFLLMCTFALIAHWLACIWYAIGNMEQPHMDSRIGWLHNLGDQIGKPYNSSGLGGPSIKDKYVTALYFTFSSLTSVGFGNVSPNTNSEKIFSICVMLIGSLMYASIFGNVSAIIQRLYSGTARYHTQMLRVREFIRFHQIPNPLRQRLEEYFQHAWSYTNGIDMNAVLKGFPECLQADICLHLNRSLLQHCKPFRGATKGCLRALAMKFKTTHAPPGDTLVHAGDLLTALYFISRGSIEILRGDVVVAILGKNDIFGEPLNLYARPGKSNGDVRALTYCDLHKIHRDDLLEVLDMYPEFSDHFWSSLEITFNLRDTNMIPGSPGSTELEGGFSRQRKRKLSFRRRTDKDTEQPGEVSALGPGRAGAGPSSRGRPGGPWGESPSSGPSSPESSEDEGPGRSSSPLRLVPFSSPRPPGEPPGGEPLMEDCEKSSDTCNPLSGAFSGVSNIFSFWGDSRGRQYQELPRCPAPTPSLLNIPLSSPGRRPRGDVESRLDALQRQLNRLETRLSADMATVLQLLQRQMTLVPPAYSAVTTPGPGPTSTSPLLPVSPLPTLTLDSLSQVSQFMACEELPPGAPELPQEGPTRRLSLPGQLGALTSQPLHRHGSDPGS

Row | Structure (SMILES) | hERG current change (%, negative = inhibition) at 10uM
1 | Cc1c(NC(=O)COC(=O)/C=C/c2cccc(Cl)c2)c(=O)n(-c2ccccc2)n1C | -58.7%
2 | COc1cc2cc(C(C)(C)O)oc(=O)c2cc1OC | 13%
3 | COc1ccc(C(=O)c2c3ccc(OC)cc3[n+]([O-])n2Cc2ccc(C(N)=O)cc2)cc1 | -42%
4 | O=C(c1cccc2ccccc12)N1CCN(c2ccc([N+](=O)[O-])c(N3CCOCC3)c2)CC1 | -13.7%
5 | CCCCNC(=S)N(C)/N=C/c1ccc(OCc2ccc(C(=O)OC)cc2)c(OC)c1 | 11.8%
6 | Cc1cccc(NC(=O)COc2coc(CN3CCN(Cc4ccccc4)CC3)cc2=O)c1 | -65%
7 | Cc1cc(N2CCN(C)CC2)n2cc(-c3ccc(F)cc3)nc2n1 | -87.6%
8 | CCOc1ccc(C(CC(=O)O)NC(=O)COc2ccccc2OC)cc1OC (centres unmarked) | 26.4%
9 | COc1ccc(NC(=O)C(CC(=O)O)Cc2ccc(Cl)cc2)cc1 (centres unmarked) | 11.9%
10 | Cc1ccc(SCC(=O)OCC(=O)NC2CCCCCCC2)cc1 | -4.33%
11 | CCCCCCC1/C(=N\NC(=O)c2ccccc2)CCC1C(=O)OC (centres unmarked) | -43.8%
12 | COC(=O)Cn1nc(-c2ccccc2)c2cc(Cl)ccc21 | -0.627%
13 | Cc1cc(=O)oc2cc(OC(C)C(=O)NC3CCN(Cc4ccccc4)CC3)ccc12 (centres unmarked) | -79.2%
14 | Cn1cccc1C(=O)NC(=O)COC(=O)CCNS(=O)(=O)c1cccc(C(F)(F)F)c1 | -52.4%
15 | c1nc(Nc2ccc(N3CCOCC3)cc2)c2ccsc2n1 | -7.59%
16 | O=C(CNC(=O)C1COc2ccccc2O1)N/N=C/c1ccc([N+](=O)[O-])cc1 (centres unmarked) | -71.8%
17 | CC(C)CC(=O)Nc1ncnc2c1C(=O)CC(C)(C)C2 | -0.157%
18 | CCN(CC1CCCN(CCc2cccc(F)c2)C1)C(=O)c1cc(C)oc1C (centres unmarked) | -66.8%
19 | O=C(CCc1c[nH]c2ccccc12)NC1CC1 | 14.1%
20 | O=C(c1ccc2c3n(nc2c1)-c1ccccc1CO3)N1CCOCC1 | -8.48%
21 | CN(C)c1cc[n+](CC(=O)Nc2ccc(Cl)cc2)cc1.[Cl-] | 7.28%
22 | COc1ccc(C(=O)N2CCN(Cc3ccccc3C(F)(F)F)CC2)cc1.O=C(O)C(=O)O | -1.25%
23 | CCCCCSc1cc(OC)c(CCN(C)C)cc1OC.O=C(O)/C=C\C(=O)O | -57.9%
24 | Cc1ccc(NC(=O)Nc2cccc(Cl)c2)c(C(=O)O)c1 | 19.6%

Row | Structure (SMILES) | hERG current change (%, negative = inhibition) at 10uM
25 | COc1ccc(CN2CCC(CO)(CCOc3ccccc3)CC2)c(OC)c1C | -83.5%
26 | CCN(CC)C(=O)CSc1nc2ccccc2c(=O)[nH]1 | 12.5%
27 | COc1ccc(/C=N/NC(=O)c2cccc(Br)c2)cc1CSc1ccccn1 | 2.67%
28 | Cc1ccccc1NC(=O)NCCCN1CCN(c2ccccc2)CC1 | -50.7%
29 | Cc1ccc(NC(=S)N(CCCN2CCN(C)CC2)Cc2cccs2)cc1 | -51.3%
30 | Cn1c(Cn2nnc3ccccc32)nnc1SCC(=O)N1c2ccccc2Sc2ccccc21 | -22.1%
31 | CCOc1ccc(CN2CCN(CCCn3cccn3)CC2CCO)cc1 (centres unmarked) | -80.1%
32 | COc1cc2ccccc2cc1C(=O)N1CCCC1 | 7.7%
33 | O=C(/C=C/c1ccc(Cl)cc1Cl)N1CCN(c2ccccc2[N+](=O)[O-])CC1 | -72.7%
34 | O=C(COC(=O)c1ccc(S(=O)(=O)N2CCCC2)cc1)Nc1ccc(F)cc1F | 9.22%
35 | CCOC(=O)c1sc2ncnc(OC)c2c1C | 13.3%
36 | CCCCOc1c(Br)cc(CNCCCN2CCOCC2)cc1OC.Cl | -35%
37 | CN1Cc2cccc3c2C(Cc2ccccc2S3)C1.O=C(O)/C=C\C(=O)O (centres unmarked) | -36.6%
38 | Cc1ccc(NC(=O)C(c2ccccc2)N2CCN(C(=O)c3ccco3)CC2)cc1 (centres unmarked) | -72.9%
39 | Cc1ccc(Cn2nc(C)c(NC(=O)CCCn3nc(C)c([N+](=O)[O-])c3C)c2C)cc1 | -10.9%
40 | O=C(NCc1cccnc1)c1sc2ccccc2c1Cl | -28.9%
41 | O=C(CN1CCN(C(=O)N2CCOCC2)CC1)Nc1cc(Cl)ccc1Cl | -59.9%
42 | CCc1nnc(NC(=O)CSc2nnc3ncccn23)s1 | 19.2%
43 | COc1cccc(CNC(=S)Nc2cc(C)cc(C)c2)c1 | 6.62%
44 | COc1cccc(-c2nn(-c3ccccc3)cc2CN(C)Cc2ccon2)c1 | 9.02%
45 | O=C(c1ccccc1F)N1CCN(c2ccc([N+](=O)[O-])cc2-n2cccc2)CC1 | -23.1%
46 | O=C(CCc1ccccc1)NNC(=O)c1ccco1 | 5.99%
47 | CCN(CC(=O)N1CCCCCC1)S(=O)(=O)c1ccc(Cl)cc1 | -13.5%
48 | Br.CCc1ccc(OCC(=O)NN2Cc3ccccc3C2=N)cc1 | -38.8%

Row | Structure (SMILES) | hERG current change (%, negative = inhibition) at 10uM
49 | Cc1ccc(C(=O)Nc2ccc3c4c(cccc24)CC3)cc1[N+](=O)[O-] | -1.54%
50 | COCCNC(=O)Cn1cc(S(=O)(=O)N2CCN(c3ccccc3F)CC2)c2ccccc2c1=O | -2.76%
51 | COc1cccc(NC(=O)CCNS(=O)(=O)c2cccc3nsnc23)c1 | 1.56%
52 | CCOC(=O)C1CSC(CC(=O)Nc2ccc(OC(F)(F)F)cc2)C(=O)N1 (centres unmarked) | -56.3%
53 | COc1ccc(CNC(=O)CCSCc2cccc(Cl)c2)cc1 | -17%
54 | Cc1ccc2nc(N3CC(C)OC(C)C3)nc(-c3ccccc3)c2c1 (centres unmarked) | 5.88%
55 | COc1ccc(Cc2noc(CN3CCCN(C4Cc5ccccc5C4)CC3)n2)cc1OC | -67%
56 | CCN(CC)CCC(c1ccc2c(c1)OCO2)c1c(OC)cc(OC)c2ccc(=O)oc12 (centres unmarked) | -46.2%
57 | CCCCNC(=O)c1ccc(N2CCOCC2)c(NS(=O)(=O)c2ccc(OC)cc2)c1 | -40.4%
58 | OCCCC1CCCCN1Cc1nc(Cc2ccccc2Cl)no1 (centres unmarked) | -78.9%
59 | O=C(NCc1ccco1)c1cccc(S(=O)(=O)N2CCCCC2)c1 | -24.7%
60 | O=C(Cc1ccc(S(=O)(=O)N2CCOCC2)s1)N1CCN(S(=O)(=O)c2cccc([N+](=O)[O-])c2)CC1 | -27.1%
61 | CCOC(=O)c1sc2ncnc(N3CCN(C(=O)OCC)CC3)c2c1C | -53.4%
62 | N#CCCOC1(C#CCN2CCCC2)CCCCC1 | 19.6%
63 | CC1CCCCC1NC(=O)COC(=O)CCC(=O)c1cccs1 (centres unmarked) | 17.3%
64 | CCc1ccc(NC(=S)NC2CC3CCC(C2)N3Cc2ccco2)cc1 (centres unmarked) | -45.5%
65 | CC(=O)N1CCN(C(=O)c2cc(C)nc3ccccc23)CC1 | 31.1%
66 | Cc1cc(C)nc(SCCn2c(N3CCCCC3)nc3c2c(=O)n(C)c(=O)n3C)n1 | -4.05%
67 | Cc1ccccc1Nc1cc(C(=O)NCC2CCCO2)c2ccccc2n1 (centres unmarked) | -15.6%
68 | CCN1CCN(Cc2nc3ccc([N+](=O)[O-])cc3c(=O)n2-c2ccccc2F)CC1 | 17.9%
69 | COc1ccc(-c2nc(CS(=O)CC(=O)NC3CCCC3)c(C)o2)cc1 (centres unmarked) | -16.4%
70 | CCOC(=O)c1c(-c2ccccc2)csc1NC(=O)/C(C#N)=C/c1ccc(O)c(OC)c1 | -7.1%
71 | O=C(O)CC1(CC(=O)NCc2ccc(Cl)cc2)CCCCC1 | 8.75%
72 | O=C(NCC(c1cccnc1)N1CCN(c2ccccc2)CC1)c1ccc2c(c1)OCO2 (centres unmarked) | -26.5%

Row | Structure (SMILES) | hERG current change (%, negative = inhibition) at 10uM
73 | O=C(C1CCN(C2CCN(Cc3cccc4c3OCO4)CC2)CC1)N1CCOCC1 | -34.7%
74 | Cc1cc(C)c2nc(N3CCCC(C(=O)N4CCC(C(N)=O)CC4)C3)sc2c1 (centres unmarked) | -19.3%
75 | COc1ccc(NC(=O)c2ccc(Cn3cc(Cl)cn3)cc2)cc1 | 1.21%
76 | CN(CC(=O)Nc1ccc(OC(F)(F)F)cc1)C1CCCCC1.Cl | -61.6%
77 | COc1ccc(Cn2nnnc2C(c2cc3cccc(C)c3[nH]c2=O)N2CCOCC2)cc1 (centres unmarked) | -43.6%
78 | CCOC(=O)C1CCCCC12C(C#N)=C(N)Oc1n[nH]c(C)c12 (centres unmarked) | 10.1%
79 | O=C(CCC(=O)c1cccs1)OCC(=O)N1CCN(C(=O)c2ccco2)CC1 | -2.34%
80 | Cc1ccc(CC(=O)Nc2ccc([N+](=O)[O-])cc2C)cc1 | 0.803%
81 | CCOC(=O)C1C(=O)C=C(c2ccc(C)cc2)CC1c1ccco1 (centres unmarked) | 5.34%
82 | CC(C(=O)Nc1ccccc1-c1ccccc1)N1CCN(Cc2ccccc2)CC1 (centres unmarked) | -72.2%
83 | COc1ccc(CCNC(=O)c2cc(-c3ccc4c(c3)OCO4)on2)cc1OC | -4.11%
84 | O=c1c2sccc2nc(SCc2cc(=O)n3cc(Cl)ccc3n2)n1Cc1ccccn1 | -26.2%
85 | O=C(NC1CCS(=O)(=O)C1)c1cccc(S(=O)(=O)N2CCCCCC2)c1 (centres unmarked) | 1.79%
86 | NNC(=O)CCN1CCN(Cc2ccccc2)CC1 | 17%
87 | CC(Sc1cnc2ccccc2n1)C(=O)O (centres unmarked) | 15.9%
88 | CCOC(=O)C1(Cc2ccc(O)cc2)NC(c2ccccc2F)C2C(=O)N(C)C(=O)C21 (centres unmarked) | -2.04%
89 | COc1ccc2oc(C(=O)OCC(=O)N3CCCC(C)C3)c(C)c2c1 (centres unmarked) | -39.4%
90 | CSC1=C(C#N)C(c2ccccc2Cl)C2=C(N1)c1ccccc1C2=O (centres unmarked) | 6.44%
91 | CC1CCN(C(=S)Nc2cccc(S(=O)(=O)N(C)C)c2)CC1 | 11.1%
92 | CC1CN=C(NCc2ccc(F)cc2)S1 (centres unmarked) | -8.5%
93 | Cc1ccc(-n2c(C)c3c(C)nnc(C)c3c2C)cc1C | -34%
94 | O=C(CSc1nc(-c2ccccc2)c(-c2ccccc2)o1)NC1CCS(=O)(=O)C1 (centres unmarked) | -27.1%
95 | NC1=NC[C@@H](Cc2ccc(O)cc2)N1CCCCC1CCCCC1 | -18.6%
